# Compounds with a hit are over-represented: about 2.8% of the library has one in this group of screens.
# HIF activator: HIF pathway transcriptional activation. U2OS HRE-luciferase reporter, luminescence; normalized: DMSO 0%, desferrioxamine 100%. hit rate 0.32% among 300,000. activation, % at 7.5 µM (by protocol);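 active means mean activation of at least 10% of the iron chelator positive control signal, with at least half of replicates also reaching 10%; inconclusive means mean and replicate majority disagree about reaching 10%; inactive means mean and most replicates under 10%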
# PolyA inh: blocks polyadenylation in yeast reporter cells | S. cerevisiae SKY197-pL101 polyadenylation reporter, beta-gal luminescence; efflux-impaired pdr1/pdr3 knockout yeast; score 100 = 6 SD above DMSO | activity score, % at 12 µM | hit rate 0.02% among 300,000;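 active means lowest replicate activity score at least 50, where 100 means six control SD above control mean; inconclusive means lowest score under 50 but half or more replicates reach 50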;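 further: yeast exposed to compound for 9 h at 30 °C; higher score means more reporter readthrough which indicates perturbed polyadenylation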
# p-CIP stab down: lowers stability of the mouse p/CIP coactivator protein; Q05BA5; F442A p/CIP-EGFP cells, EGFP fluorescence, 16 h; decrease of EGFP signal, % at 10 µM; hit rate 0.01% among 290,000;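 active means EGFP signal decrease of at least 30% at 10 µM or well 3 SD below plate mean, unless failing retest; inactive means the rest, including hits failing retest or dose response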
# Target sequence (Q05BA5 1-1403): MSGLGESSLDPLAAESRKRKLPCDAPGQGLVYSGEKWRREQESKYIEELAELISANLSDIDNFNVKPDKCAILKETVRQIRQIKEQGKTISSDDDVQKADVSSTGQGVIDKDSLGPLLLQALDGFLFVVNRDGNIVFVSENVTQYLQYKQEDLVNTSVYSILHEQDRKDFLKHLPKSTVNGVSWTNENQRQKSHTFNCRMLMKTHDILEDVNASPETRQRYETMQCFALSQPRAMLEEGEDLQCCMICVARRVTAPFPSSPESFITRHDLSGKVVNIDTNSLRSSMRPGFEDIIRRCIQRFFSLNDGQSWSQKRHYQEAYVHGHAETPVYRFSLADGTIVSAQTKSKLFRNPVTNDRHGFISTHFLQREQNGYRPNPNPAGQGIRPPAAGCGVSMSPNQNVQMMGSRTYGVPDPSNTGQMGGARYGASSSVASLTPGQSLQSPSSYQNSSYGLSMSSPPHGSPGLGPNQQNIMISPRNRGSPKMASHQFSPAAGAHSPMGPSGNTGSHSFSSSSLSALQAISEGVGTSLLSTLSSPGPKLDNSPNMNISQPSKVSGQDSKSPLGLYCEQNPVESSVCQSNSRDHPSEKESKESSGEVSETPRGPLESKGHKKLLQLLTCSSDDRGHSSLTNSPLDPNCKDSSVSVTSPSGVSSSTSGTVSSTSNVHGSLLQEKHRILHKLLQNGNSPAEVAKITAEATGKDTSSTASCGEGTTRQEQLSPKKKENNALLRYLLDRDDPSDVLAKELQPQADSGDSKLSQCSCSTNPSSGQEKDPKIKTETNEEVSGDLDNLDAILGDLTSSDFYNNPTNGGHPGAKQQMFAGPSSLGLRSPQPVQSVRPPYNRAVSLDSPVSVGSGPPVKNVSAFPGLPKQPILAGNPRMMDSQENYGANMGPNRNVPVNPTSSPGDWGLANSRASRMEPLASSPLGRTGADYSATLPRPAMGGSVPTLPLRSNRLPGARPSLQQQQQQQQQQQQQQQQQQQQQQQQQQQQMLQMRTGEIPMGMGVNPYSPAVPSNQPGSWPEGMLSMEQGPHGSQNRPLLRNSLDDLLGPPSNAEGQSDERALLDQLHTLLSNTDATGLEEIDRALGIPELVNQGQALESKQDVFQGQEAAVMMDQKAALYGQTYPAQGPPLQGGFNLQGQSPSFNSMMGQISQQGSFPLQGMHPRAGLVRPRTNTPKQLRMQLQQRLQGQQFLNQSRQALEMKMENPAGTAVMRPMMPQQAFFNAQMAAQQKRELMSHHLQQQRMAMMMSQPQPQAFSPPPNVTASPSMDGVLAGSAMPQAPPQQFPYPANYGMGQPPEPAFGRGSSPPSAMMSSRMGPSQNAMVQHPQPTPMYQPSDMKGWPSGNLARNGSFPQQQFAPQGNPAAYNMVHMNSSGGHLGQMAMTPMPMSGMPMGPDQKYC
# Platelet DG rel: modulates dense granule release in human platelets; human platelet-rich plasma, SFLLRN dense granule ATP release, luminescence; inhibition, %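 (compounds screened at 7.5 µM in platelet-rich plasma)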; hit rate 0.22% among 300,000; AID 1663;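 active means mean replicate score, as percent of positive control, at or above 50; inconclusive means mean below 50 but at least one replicate at or above 50; inactive means mean and every replicate below 50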
# AHR act: activates the human aryl hydrocarbon receptor; activation, % at 5 µM; AHR-responsive luciferase reporter cells, luminescence; hit rate 2.5% among 320,000; P35869; in the data active means activation above about 47%;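 further: 0% = vehicle wells and 100% = reference agonist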
# Active calls of the source: *; ? = inconclusive; / = no result given.
SMILES,HIF activator,PolyA inh,p-CIP stab down,Platelet DG rel,AHR act
Cc1ccc(Nc2nc3c(c(=O)[nH]2)CCCC3)cc1,1.2,-12.7,10.1,-4.8,29.9
Cc1nc2ccccc2c(=O)n1/N=C/c1ccc(O)c(O)c1O,-0.2,-26.0,-7.0,6.0,4.9
CCOc1cc2c3c(c1)C1(C(=O)N3C(C)(C)CC2C)C(C#N)=C(N)N2C(=C1C#N)Nc1ccccc12 (centres undefined),0.5,13.4,-0.1,9.5,58.0*
COc1cc(CCCN2CCNC[C@@H]2Cc2ccc(O)cc2)cc(OC)c1OC,0.2,-3.9,/,1.8,0.5
O=c1c2ccccc2nc(COc2ccccc2)n1/N=C/c1c[nH]c2ccccc12,0.3,-4.7,-1.8,-4.1,63.0*
Cc1cc(C)n(CCCN2C(=O)c3cccc4cccc(c34)C2=O)n1,-0.3,6.3,-1.0,9.8,2.5
Cn1c(/C=C/c2cccc(Br)c2)nc2ccccc2c1=O,2.8,-40.5,-15.4,-7.1,4.9
CC(C)(C)OC(=O)N1CCC(C(=O)Nc2cccc(C(=O)N3CCOCC3)c2)CC1,/,/,/,/,0.4
COc1ccc(-c2oc(=O)c3cc(OC)c(OC)cc3c2C#CC2(O)CCCCC2)cc1,/,/,/,/,9.5
CSc1nc2c(c(C(F)(F)F)n1)CC(C)CC2 (centres undefined),-0.1,6.4,3.2,-9.9,-0.6
CCc1ccn2cc(-c3ccc4c(c3)OCO4)nc2c1,-1.3,-17.2,-14.0,50.0*,-9.2
CCCCCCNC(=O)N[C@H](C(=O)NCCC[C@H]1CN2C(=NC[C@H]2C)N1CCC(c1ccccc1)c1ccccc1)C(C)O (some centres undefined),/,/,-3.8,/,8.3
O=C(NCc1nnc2c(C(F)(F)F)cc(Cl)cn12)c1ccc2c(c1)OCO2,-0.4,2.3,-6.1,-8.7,52.4*
Cc1cccc([C@@H]2[C@@H]3C(=O)N(Cc4ccccc4)C(=O)[C@@H]3[C@]3(CC(C)C)C(=O)N(c4cccc(F)c4)C(=O)N23)c1,-0.3,14.9,/,6.0,2.5
CCOC(=O)Nc1nnc(-c2ccc(OC)cc2)s1,/,-20.4,5.0,14.6,15.7
CC1SC(=NC(=O)c2ccncc2)NC1=O (centres undefined),932.4*,-4.3,-11.1,0.6,-0.4
COc1ccccc1N/C=C/c1onc(C)c1[N+](=O)[O-],-0.7,-33.2,-45.5,64.4*,53.8*
COc1cccc([C@@H]2Oc3ccc(OC)cc3C(=O)[C@H]2OC(=O)NCc2ccc3c(c2)OCO3)c1,7.2,1.7,-5.9,-1.0,54.1*
CCN(CC)CCNC(=O)c1cc2c(-c3cccc(OC)c3)nn(C)c2s1,-40.6,10.6,10.8,-7.5,47.8*
Cc1cc(/C=C2/NC(=O)N(c3ccccc3)C2=O)c(C)n1C(C)C,0.6,9.9,2.4,-4.7,8.0
COc1cc(NC(=O)c2cc(-c3ccc4c(c3)OCO4)on2)cc(OC)c1OC,0.8,5.3,0.8,-33.8,-5.1
COCC(=O)Nc1c(C(=O)Nc2cccc(OC)c2)oc2ccccc12,4.0,-25.9,-9.2,9.8,70.1*
COc1cccc(OCc2cc(/C=N/NC(=O)c3ccn[nH]3)ccc2OC)c1,-10.8,12.0,-22.2,-3.2,63.0*
COc1ccc(-c2[nH]ncc2N=Nc2cc(C)cc(C)c2)cc1,1.8,-8.0,0.7,3.4,66.5*
Cc1occc1-c1nc(-c2ccccn2)no1,0.0,-21.9,-0.7,8.8,5.8
SMILES,HIF activator,PolyA inh,p-CIP stab down,Platelet DG rel,AHR act
C/C(CC(=O)Nc1ccc(Cl)cc1Cl)=N\NC(=O)C(=O)NCCO,0.6,4.1,-2.5,0.9,1.4
COc1ccc(-c2cc3nc(C)cc(N)n3n2)cc1,-2.9,10.3,2.6,94.0*,-9.1
O=C(Cc1ccccc1)Nc1ncnc2c1C(c1ccccc1)c1c(ccc3ccccc13)O2 (centres undefined),/,/,/,/,6.5
COc1ccc2nc(-c3ccc(N)cc3)[nH]c2c1,-2.3,-5.0,-4.0,29.1,5.3
Cc1cccc(N/C=C/C(=C(C#N)C#N)N(C)C)c1,/,11.2,4.6,-2.4,48.2*
COc1ccc(-c2csc(NNC3=NCCCCC3)n2)cc1,205.3*,-9.6,-8.1,2.5,31.1
Oc1ccc(/C=N/Nc2nccnc2Cl)cc1,3.9,14.0,-13.8,98.3*,23.5
CN(Cc1ccccc1)c1nc(N)c([N+](=O)[O-])c(Nc2cccc(F)c2)n1,-1.1,13.8,-4.3,0.1,48.2*
Cc1cccc(C)c1N(CC(=O)NCc1ccco1)C(=O)CNS(=O)(=O)c1ccc(F)cc1,-0.1,-0.6,-6.2,-2.1,-1.0
Fc1cccc(/C=N/Nc2nccnc2Cl)c1,78.4*,17.0,-20.4,?,24.3
Cc1ccc(C2C=C(c3ccccc3)Nc3ncnn32)cc1 (centres undefined),-8.4,-6.3,/,-12.2,-0.1
CCNC(=O)N1CCOCC1,0.1,0.7,-0.8,1.0,0.8
COCc1cc(CN2CCCC(C(=O)Nc3cccc(-n4cnnn4)c3)C2)ccc1OC (centres undefined),-0.3,9.7,-6.4,-14.5,0.8
CCCC(=O)Nc1cc(-c2nc3ncccc3o2)ccc1Cl,-0.3,19.1,-12.7,19.5,75.3*
NS(=O)(=O)c1ccc(C(=O)Nc2ccc(-c3nc4cccnc4s3)cc2)cc1,4.0,-4.0,2.8,15.4,57.3*
CC1(CCc2ccccc2)NC(=S)N(c2ccc(Cl)cc2)N1 (centres undefined),-0.2,?,-16.7,-4.5,54.5*
CC1CN(c2nc3ccccn3c(=O)c2/C=C(\C#N)C(N)=O)CC(C)O1 (centres undefined),-0.3,-6.1,-18.0,-0.9,0.5
CCCCOc1ncnc2c1[nH]c1ccc(OCC)cc12,0.2,-11.3,-4.3,3.0,45.3
CC1CCCCN1C(=O)CSc1nnc(-c2cccnc2)o1 (centres undefined),-0.2,-19.7,-4.0,-2.6,0.6
Cc1cc(N)n(Cc2cccs2)n1,-0.4,0.5,1.2,-0.1,3.8
COc1ccccc1NC(=O)C1=C(C)NC(=O)NC1c1ccccc1[N+](=O)[O-] (centres undefined),1.1,14.2,-37.2,-45.3,70.5*
COc1ccc(-c2nn(-c3ccccc3)cc2/C=N/NC(=S)NC(C)C)cc1OC,-1.0,-6.1,-6.0,-50.9,55.3*
Cc1ccc(NC(=S)/N=C(\N)Nc2nc(C)c3ccccc3n2)cc1C,-0.3,-17.7,-8.3,1.8,47.9*
O=C(O)COc1ccccc1/C=N/NC(=O)c1cccc(S(=O)(=O)N2CCOCC2)c1,-0.7,23.0,-0.6,-7.9,-0.6
O=C(COC(=O)Cc1ccc(S(=O)(=O)N2CCOCC2)s1)Nc1ccccc1,/,/,/,/,-1.7
SMILES,HIF activator,PolyA inh,p-CIP stab down,Platelet DG rel,AHR act
CCN1CCN(CCCNC(=O)C2CCN(c3nnc(-n4c(C)ccc4C)s3)CC2)CC1,-0.2,7.5,-3.3,1.0,51.4*
COc1cc(C(=O)Nc2nnc(C)s2)cc(OC)c1OC,-0.2,-16.1,-3.3,8.7,69.3*
Nc1[nH]c(N=NC(=O)c2ccc(F)cc2)c2ccccc12,1.3,16.2,-13.5,12.7,13.3
Fc1ccc(NC(=S)Nc2cccc3ccccc23)cc1,3.2,12.3,-11.8,-1.7,50.3*
COc1ccccc1CNCc1cccc(Oc2ccccc2)c1,0.1,-9.9,-2.1,-9.4,0.2
COc1ccc(OCC(=O)Nc2ccccc2OC)cc1,/,-34.7,-6.6,-1.1,0.1
COc1ccc(-c2cc(CC3(C(=O)O)CCN(C(=O)OC(C)(C)C)CC3)on2)c(OC)c1,-1.8,17.1,-5.5,0.0,1.7
